Screening results from PubChem BioAssay.
The list is not random: actives were taken first. Their share in the collection is about 13%.
WT yeast gro inh: growth inhibition of WT strain, primary screen, mitochondrial fusion inhibitor project, WT and mutant strains, chemical genetic | inhibition, % at 10 µM | 2.1% of 190,000 active | mitochondrial fusion phenotypic screen; in the data active = inhibition above about 58%; tested in S. cerevisiae
CHOP inh: inhibitors of CHOP promoter induction, primary screen, cell-based, unfolded protein response, luciferase reporter | AID 2732, 2010 | CHO-K1 CHOP-promoter luciferase, tunicamycin-induced, 15-18 h | 3.8% of 220,000 active | inhibition, % at 10 µM;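 active = compounds that reduced the stress-induced luciferase reporter signal by more than about 70% of percent inhibition, limit read from the data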
Lmaj promast: Leishmania major promastigote growth inhibition, primary screen. Leishmania major promastigotes, resazurin fluorescence viability. inhibition, % at 10 µM. 9% of 200,000 active; in the data active = inhibition above about 50%;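 also: promastigotes grown with compound for 44 hours at 28 °C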
RAM inhibit: inhibitors of the yeast RAM network, primary screen, dse1pr::URA3 reporter, 5-FOA selection; S. cerevisiae dse1pr::URA3 reporter, 5-FOA growth OD615, 2 d; analog-sensitive cbk1-as2 kinase mutant strain; inhibition, % at 50 µM; 1.8% of 190,000 active;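 active = inhibition above a set limit, 3 SD over mean compound inhibition, cut at about 8.4% in these data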;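 also: inhibition rescues growth on 5-FOA so higher OD means more RAM inhibition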
L major 1uM: Leishmania major promastigote growth inhibition, confirmation, 1 µM repeat of primary hits; shares compounds with Lmaj promast; L. major promastigote growth, resazurin fluorescence, 48 h; inhibition, % at 1 µM; 13% of 1,100 active;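 active = inhibition above about 50% in both repeat tests, limit read from the data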
Each line names hits and unclear results; the compound was inactive in the other large screens (follow-up assays come after a bar, where shown).

COc1ccc(CN(CC2CCC(C(=O)O)CC2)C(=S)Nc2cc(Cl)ccc2OC)cc1 (stereo unspecified)	none
CCOC(=O)C1=NN(c2ccccc2)C2(S1)SC(C(C)=O)=C(C)N2c1ccccc1 (stereo unspecified)	WT yeast gro inh 71.5, Lmaj promast 61.4 | L major 1uM inactive
N#CCSc1nc2ccccc2c(=O)n1C1CCCCC1	none
CN(c1ccccc1)P(=O)(N(C)c1ccccc1)N(C)c1ccccc1	Lmaj promast 98.5 | L major 1uM inactive
COc1cc2c(C#N)c(N3CCN(c4ccccc4OC)CC3)nc(N)c2c(N)n1	Lmaj promast 73.2 | L major 1uM inactive
Cc1c(=O)n(OCc2ccccc2F)c2ccccc2[n+]1[O-]	Lmaj promast 73.5 | L major 1uM inactive
CCOC(=O)c1cnc2ccc(C)cc2c1Sc1ccc(F)cc1	Lmaj promast 69.8 | L major 1uM inactive
COc1ccc(NC(=O)C2CCC(CNS(=O)(=O)c3cccs3)CC2)cc1 (stereo unspecified)	none
Nc1nc(NS(=O)(=O)c2ccc(Cl)cc2)nn1-c1ccccc1	none (no result: WT yeast gro inh, Lmaj promast, RAM inhibit)
COCCNC(=O)c1cnn2c1NC(c1ccco1)CC2C(F)(F)F (stereo unspecified)	none
N#CC(C#N)=Cc1ccc(OCC(=O)N2CCOCC2)cc1	none
CCOC(=O)C(C)On1c(-c2cccc(Cl)c2)nc2ccc([N+](=O)[O-])cc21 (stereo unspecified)	Lmaj promast 95.2 | L major 1uM inactive
CCN(CC)C(=O)n1cnc(-c2ccccc2)c1-c1ccccc1	Lmaj promast 69.0 | L major 1uM inactive
CC(C)CCn1c(O)c(N=Nc2ccccn2)c2ccccc21	WT yeast gro inh 67.9, Lmaj promast 69.4 | L major 1uM inactive
CC(=O)c1c(C)nc2cc(Cl)ccc2c1N	Lmaj promast 50.3 | L major 1uM inactive
CCOc1ccc(N2C(=O)Nc3ccccc3C2(O)C(=O)NCc2ccc3c(c2)OCO3)cc1 (stereo unspecified)	none
Cc1ccc(S(=O)(=O)C(c2ccccc2)c2c(C)noc2C)cc1 (stereo unspecified)	Lmaj promast 60.8 | L major 1uM inactive
O=C(O)CC(NC(=O)c1cccc([N+](=O)[O-])c1)c1ccc2c(c1)OCO2 (stereo unspecified)	none
Cc1cc2nc(SCCOC(=O)Nc3ccccc3)nc(C)c2cc1C	Lmaj promast 65.6 | L major 1uM inactive
CC(=O)c1ccccc1NS(=O)(=O)c1c(C)nn(-c2ccccc2)c1C	Lmaj promast 95.6 | L major 1uM inactive
CCOC(=O)NC(=S)Nc1ccc(C(C)(C)C)cc1	none (no result: WT yeast gro inh, Lmaj promast, RAM inhibit)
CCOC(=O)c1c(C)n(C)c2cc(Br)c(C(=O)OC)cc12	none
N#Cc1c(NC(=O)CSc2nc(N)cc(=O)[nH]2)sc2c1CCCCCC2	none (no result: CHOP inh)
Cc1cccc(NCCC(=O)c2ccc(Br)cc2)c1	Lmaj promast 53.8 | L major 1uM inactive
COc1cccc(/C=N/NC(=O)c2ccc(-c3ccccc3)cc2)c1O	Lmaj promast 99.8 | L major 1uM inactive
Cc1cc(Cl)c(S(=O)(=O)Nc2ccon2)cc1OCC(=O)NC1CCCCC1	none
Cc1ccc(NC(=O)C(C)OC(=O)c2ccc(NS(=O)(=O)c3ccc(F)c(F)c3)cc2)cc1 (stereo unspecified)	none
O=C1c2cccc3cccc(c23)C(=O)N1Cc1cccnc1	none (no result: WT yeast gro inh, Lmaj promast, RAM inhibit)
CCOC(=O)Cn1nc(-c2ccc(F)cc2)oc1=O	none
Clc1ccc(OCc2nnc3n2CCCCC3)c(Cl)c1	none (no result: WT yeast gro inh, Lmaj promast, RAM inhibit)
CC1(C)CC(=O)C2=C(C1)OC(N)=C(C#N)C2c1ccccc1 (stereo unspecified)	none
CCOc1ccccc1CN1CCN(Cc2nc3c(s2)CCCC3)CC1CCO (stereo unspecified)	none
C(=C\c1nnc2c3ccccc3ncn12)/c1ccccc1	Lmaj promast 55.1 | L major 1uM inactive
COC(=O)c1cnn(-c2nc(OC)cc(OC)n2)c1C	none
O=[N+]([O-])c1ccc(O)c2ncccc12	CHOP inh 86.8, Lmaj promast 96.3 | L major 1uM inactive
CCCCNCCCOc1cccc(Cl)c1	Lmaj promast 93.7 | L major 1uM inactive
Cc1noc(C)c1C(c1ccccc1)S(=O)(=O)c1ccccc1 (stereo unspecified)	Lmaj promast 84.8 | L major 1uM inactive
N#Cc1cc(Oc2ccc3ccccc3c2)c(-n2nnc3ccccc32)cc1C#N	Lmaj promast 52.1 | L major 1uM 95.7
COc1ccc(S(=O)(=O)Nc2ccc(F)c(F)c2)cc1Cl	none
CC1CN(CCCCOc2cccc(Oc3ccccc3)c2)CC(C)O1 (stereo unspecified)	none
CC(C)c1ccccc1NC(=O)COC(=O)Cc1c[nH]c2ccccc12	Lmaj promast 50.4 | L major 1uM inactive
Cn1cc(C(=O)c2ccc(Cl)cc2)cc1-c1nc2ccccc2n1C	none (no result: CHOP inh)
CCN(CC)C(=O)NC1CCCCCCC1	none
COC1=C(N)C(=O)c2nc(-c3nc(C(=O)O)c(C)c(-c4ccc(OC)c(OC)c4O)c3N)ccc2C1=O	CHOP inh 81.3, Lmaj promast 64.9 | L major 1uM inactive
CC(C)CCN(C)C1CCN(S(=O)(=O)c2cccc(C(F)(F)F)c2)CC1	Lmaj promast 93.4 | L major 1uM 80.1
CC1CCCCC1NC(=O)C1CC=CCC1C(=O)O (stereo unspecified)	Lmaj promast 54.6 | L major 1uM inactive
COc1ccc(CC2NCCC3(O)CCCCC23)cc1 (stereo unspecified)	Lmaj promast 68.0 | L major 1uM inactive
CCCCCCCCCCCCCCCC[n+]1ccc(C(N)=O)cc1	WT yeast gro inh 99.2, CHOP inh 70.4, Lmaj promast 100.2 | L major 1uM inactive
O=C(CSc1nc2ccccc2s1)N1CCCCC1	none
C/C(=N\O)C(=O)C(CN1CCCCC1)CN1CCCCC1	Lmaj promast 78.3 | L major 1uM inactive
C1CCC(C(CC2CCCCN2)C2CCCCC2)CC1 (stereo unspecified)	CHOP inh 99.2, Lmaj promast 100.5 | L major 1uM inactive
CCn1c(N2CCN(S(=O)(=O)c3ccc(Cl)cc3)CC2)nc2ccccc21	Lmaj promast 81.1 | L major 1uM inactive
O/C(=C\c1ccc2ccccc2n1)c1ccc(O)cc1O	none
CON(C)c1nc(OCCNC(=O)OCc2ccc(Cl)cc2Cl)nc(N(C)C)n1	none
CSCCC(NC(=O)c1cccc([N+](=O)[O-])c1)C(=O)O (stereo unspecified)	Lmaj promast 78.7 | L major 1uM inactive
O=C(Cn1nc(C(F)(F)F)cc1C1CC1)NCc1ccccc1F	none
FC(F)Oc1ccc(/C=N/c2c(-c3ccc(OC(F)F)cc3)nc3n2CCS3)cc1	Lmaj promast 72.3 | L major 1uM inactive
CCCCN(C(=S)SC)C1CCS(=O)(=O)C1 (stereo unspecified)	none (no result: WT yeast gro inh, Lmaj promast, RAM inhibit)
Cc1nc(NC(=O)/C=C/c2ccccc2)sc1C(=O)NCCO	none
O=S(=O)(/N=C(/Nc1ccc(F)c(F)c1F)c1ccccc1)c1ccccc1	Lmaj promast 88.6 | L major 1uM inactive
Cc1ccc(C2NC(=S)NC3=C2C(=O)CC(C)(C)C3)cc1 (stereo unspecified)	none
Cc1cc(C)n(-c2nc3ccccc3c(=O)n2OCC(=O)OCc2ccccc2)n1	Lmaj promast 92.0 (no result: CHOP inh) | L major 1uM inactive
